# Rows were chosen to be rich in hits. Some 2.1% of all compounds tested hit in one or more screens of this group.
# CHT inh = inhibitors of human choline transporter CHT; Q9GZV3; CHT-expressing cells, membrane potential dye, choline response; active compounds read low; B-score at 10 µM; 0.86% of 310,000 active;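 active = B-score over 3 SD under the library average, and starting fluorescence ratio not unusually high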;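 note: choline stimulus applied at its EC90 after an EC20 pre-addition; B-score computed on integrated fluorescence ratio after choline addition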
# EP2 mod = modulates human prostaglandin E2 receptor EP2 signaling | P43116 | EP2-expressing cells, cAMP HTRF FRET, PGE2 co-stimulation | induction, % at 25 µM | 0.83% of 260,000 active;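 active = compounds whose cAMP rise, as percent of the full-agonist control response, exceeds 60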;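 note: rat C6 glioma line stably carrying human EP2 under a CMV promoter; the protocol text gives 20 µM as final concentration; 100% = response of wells given 1 µM PGE2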
# Target sequence (P43116 whole entry, looked up): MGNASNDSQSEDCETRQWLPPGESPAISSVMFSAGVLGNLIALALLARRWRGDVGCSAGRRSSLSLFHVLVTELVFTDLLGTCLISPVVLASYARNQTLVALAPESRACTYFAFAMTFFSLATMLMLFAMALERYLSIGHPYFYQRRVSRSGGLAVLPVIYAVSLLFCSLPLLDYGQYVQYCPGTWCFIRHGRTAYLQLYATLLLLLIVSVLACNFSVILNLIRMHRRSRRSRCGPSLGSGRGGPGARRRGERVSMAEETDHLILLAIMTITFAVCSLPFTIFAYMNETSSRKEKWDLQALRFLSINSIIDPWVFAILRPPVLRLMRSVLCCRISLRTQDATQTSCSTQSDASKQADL
# CHT PAM = human CHT allosteric activation. 0.49% of 310,000 active. B-score at 10 µM. Q9GZV3. CHT-expressing cells, membrane potential dye, choline EC20; active compounds read high; LV-AA mutant CHT in HEK293 cells;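 active = initial fluorescence not abnormally high and integrated response B-score, plate-corrected, over 3 SD above library mean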
# PGE2 EP2 inh = inhibitors of human EP2 prostaglandin E2 receptor | AID 1422 | 0.52% of 260,000 active | C6 glioma cells expressing human EP2, cAMP TR-FRET; cells stimulated with saturating PGE2 | inhibition, % at 25 µM;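 active = percent inhibition above 40 after rounding to a whole number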;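 note: rat C6 glioma host cells with rolipram phosphodiesterase inhibitor present; the protocol text gives 20 µM as final concentration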
# CHT activ conf = confirmation of human choline transporter (CHT) activators | shares compounds with CHT PAM | CHT-expressing cells, membrane potential dye fluorescence (FDSS); % of choline EC20–EC90 response window; HEK293 expressing CHT LV-AA mutant; choline added at its EC20 | activation, % at 10 µM | 91% of 2,500 active | AID 504833;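 active = primary screen active, with duplicate mean activation above negative control mean plus 3 SD, cut at about 11% in these data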
# HEK293 MP dye = counter-screen for CHT activators: effect in parental HEK293 cells. shares compounds with CHT PAM. ratio readout change at 10 µM, hits read low. AID 623908. 62% of 2,500 active. membrane potential dye fluorescence (FDSS); measured after EC20 choline addition;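 active = duplicate-averaged ratio beyond 3 SD from buffer wells, up or down, though filed actives are nearly all decreases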
# The depositor's hits bear a star; i = inactive; . = not tested or not shown.
SMILES,CHT inh,EP2 mod,CHT PAM,PGE2 EP2 inh,CHT activ conf,HEK293 MP dye
CC[n+]1c(/C=C/c2ccc(OC(C)=O)c(OC)c2)ccc2ccccc21,i,.,7.2*,.,45*,-74*
Cn1c(=O)c2c3c(sc2n2cnnc12)CCC3,i,34,i,4,30*,-39*
Cc1cc(C)c2c(n1)nn1c(NCCN3CCOCC3)cc(C)nc21,i,11,6.9*,7,50*,-73*
O=S(=O)(c1ccc(Br)cc1)N1CCN(c2ccccc2)CC1,i,.,i,.,.,.
COc1ccc(OC)c(C2Nc3ccccc3-c3cc(C)nn32)c1 (stereo unspecified),.,4,.,6,.,.
N#CCC(=O)NNc1c([N+](=O)[O-])cc(C(F)(F)F)cc1[N+](=O)[O-],i,4,i,6,27*,-44*
CCOC(=O)c1c(N)n(C2CC(C)(C)NC(C)(C)C2)c2nc3ccccc3nc12,i,1,6.7*,11,57*,-72*
CCn1c(SCC(=O)Nc2nc(C)c(C)s2)nnc1-c1ccncc1,.,-46,.,4,.,.
COc1ccc(C)cc1NC(=O)c1ccc(S(=O)(=O)N2CCc3ccccc3C2)cc1,.,-42,.,10,.,.
CCCOc1ccc(N2CC(C(=O)Nc3ccccc3C)CC2=O)cc1 (stereo unspecified),.,-11,.,11,.,.
COC(=O)c1cc(Br)c(=O)n(-c2ccccn2)c1,i,7,i,12,.,.
CCCC[n+]1ccn(-c2nc3c([N+](=O)[O-])cccc3n2C)c1,i,.,i,.,67*,-55*
CSc1ccc(CN(C)C(=O)C(Cc2ccccc2)NC(=O)c2ccccc2)cc1 (stereo unspecified),i,.,i,.,.,.
CCn1c(=O)cc(SCC(=O)NCc2ccco2)c2ccccc21,i,3,i,14,.,.
CCOC(=O)NC(Nc1sc2c(c1C(=O)OC)CCN(C)C2)(C(F)(F)F)C(F)(F)F,i,-3,7.6*,14,8,-50*
COc1cccc(C(=O)NCC(c2cccs2)N2CCc3ccccc32)c1 (stereo unspecified),i,.,6.4*,.,25*,i
O=S(=O)(Nc1nc2ccccc2nc1Cl)c1ccccc1C(F)(F)F,i,.,i,.,.,.
NS(=O)(=O)c1ccc(N=Nc2ccc(=O)[nH]c2O)cc1,i,2,i,16,.,.
CCSc1n[nH]c2nc3c(c(=O)n12)C1(CCCC1)Cc1ccccc1-3,i,-1,i,14,.,.
COc1ccc(C(=O)CSc2nnc(CNC(=O)c3ccco3)n2C)cc1OC,i,.,i,.,.,.
Cc1ccccc1C1(O)CCN(CC(O)c2ccc(N3CCCC3=O)cc2)CC1 (stereo unspecified),.,-28,.,6,.,.
COc1ccc(C(=O)CSc2nnc(-c3cc(OC)c(OC)c(OC)c3)n2C)cc1,.,35,.,2,.,.
O=C(Cc1ccc(F)cc1)c1ccc(O)cc1O,i,12,i,10,.,.
COc1ccccc1CN(Cc1cc2ccc(C)cc2[nH]c1=O)C(=O)NC1CCCCC1,.,8,.,4,.,.
Cc1cccc(N2CCN(Cc3nc(-c4ccc(F)cc4F)oc3C)CC2)n1,i,-3,i,6,.,.
SMILES,CHT inh,EP2 mod,CHT PAM,PGE2 EP2 inh,CHT activ conf,HEK293 MP dye
Cc1nc(NC(=O)c2ccccc2Cl)sc1C(=O)Nc1ccc2c(c1)OCCO2,.,-18,.,2,.,.
COc1c(N2CCN[C@H](C)C2)c(F)cc2c(=O)c(C(=O)O)cn(C3CC3)c12,i,.,6.3*,.,31*,-40*
CC(C)C(=O)NC(c1ccccc1)c1cc([N+](=O)[O-])c2cccnc2c1O (stereo unspecified),i,28,i,10,.,.
C#CCSc1nc2sc3c(c2c(=O)n1C)CCC3,i,.,i,.,.,.
O=C(N/N=C/c1ccncc1)c1cccc([N+](=O)[O-])c1,i,16,i,6,49*,-51*
CC(C)C(CCNCc1ccccn1)c1ccc(Cl)cc1 (stereo unspecified),i,.,6.7*,.,17*,i
COc1cc2c(cc1OC)C(C)=NCC2,i,7,14*,23,60*,-68*
CC(=O)OC1c2c(ccc3ccc(=O)oc23)OC(C)(C)C1OC(=O)CC(C)C (stereo unspecified),i,56,i,.,.,.
Cc1ccc(C(=O)c2cc([N+](=O)[O-])ccc2N2CCCCC2)cc1,i,37,i,11,31*,i
CCN1CCN(C(=O)CCn2c(=O)c3cccn3c3cccnc32)CC1,i,.,i,.,58*,-30*
CCOC(=O)C[n+]1ccc2c([nH]c3ccccc32)c1C,i,.,i,.,50*,-41*
CC1COc2c(N3CCN(C)CC3)c(F)cc3c(=O)c(C(=O)O)cn1c23 (stereo unspecified),i,0,8.7*,9,44*,-44*
CC(=O)c1ccc(NC(=O)c2ccn(C(=O)OCC(C)C)n2)cc1,i,1,i,3,18*,-36*
CCCOc1ccc(-c2nnn(CC(=O)Nc3ccccc3N3CCOCC3)n2)cc1,.,15,.,6,.,.
CN(C)CCN(Cc1cc2cc3c(cc2nc1Cl)OCO3)C(=O)c1ccco1,i,.,6.8*,.,55*,-56*
COc1ccc(C(=O)NC(=S)Nc2sc3c(c2C#N)CCC(C)C3)cc1 (stereo unspecified),.,-20,.,16,.,.
CCCN(CCC)c1nc(C#N)nc(N(CCC)CCC)n1,i,46,i,14,.,.
CCN1CCCC1CN(Cc1cc2cccc(C)c2[nH]c1=O)C(=O)Nc1cccc(Cl)c1 (stereo unspecified),.,-34,.,25,.,.
CN(C)CCCN(C(=O)c1ccco1)c1nc2c(F)cccc2s1,i,-7,i,16,45*,-58*
Cc1ccc(C(C)C)c(OCc2nn(CC(=O)c3ccc(OC(F)F)cc3)c3[n+]2CCCCC3)c1,i,15,9.8*,7,9,i
COc1ccc(C(=O)C(CCCCC(CN(C)C)C(=O)c2ccc(OC)cc2)CN(C)C)cc1 (stereo unspecified),i,-16,i,.,15*,-27*
Cn1cnc2c(N3CCCCC3)nccc21,i,7,8.7*,15,71*,-64*
O=C(N=C1SCC(=O)N1c1ccccc1Cl)c1ccco1,i,48,i,5,.,.
Cc1cc[n+](CC(=O)c2cccc([N+](=O)[O-])c2)c2ccccc12,i,.,8.8*,.,49*,-58*

# Bioassay records as filed in PubChem.
